Most compounds without a hit are left out; they make up all but 2.2% or so of the library.
Mito fusion act: mitochondrial division inhibition or fusion activation; 320,000 tested, 0.23% active; S. cerevisiae fusion-defective mutant growth rescue, CellTiterGlo 48 h; Potency, µM (series often up to 46.1 µM), without a hit: top-dose growth rescue (activation), actives largely listed as activators; also: % of control where 0% means no effect; nearly all actives have a fitted effect of over 45% in size
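Yeast fusion mutant, YPEG (non-fermentable carbon), compound, 48 h at 37C non-permissive; CellTiterGlo added, 10 min RT, luminescence read. Rescued growth = division inhibition.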
Abeta rescue: compounds reversing amyloid beta toxicity in yeast | Potency, µM (doses to about 46.1 µM), most hits filed as activators | AID 1347071 | yeast expressing A-beta42, growth rescue, OD600, 48 h; response scale: 0% DMSO, 100% iron-clioquinol control | 410,000 tested, 0.063% active; also: nearly all actives have a fitted effect of over 55% in size
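Yeast A-beta toxicity model in growth medium with pinned compounds, 48 h at 30 C; growth read as absorbance at 600 nm. Normalized to FeCl3/clioquinol equimolar mix (positive) and DMSO (negative).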
ERG Ets-DNA blk: inhibitors of human ERG Ets domain-DNA interaction. fluorescence polarization, His-ERG Ets domain / labelled DNA. 370,000 tested, 0.028% active. Potency, µM (highest dose often 76.9 µM), for inactives: at the highest dose FP activity, negative = inhibition, most hits filed as inhibitors; active = well fitted inhibition curve with a large enough effect in the polarisation, with a control signal flat; inconclusive = small, poorly fitted or top-dose-only effect, or effect the other way, or a change in a side signal; inactive = no such curve, though single readings can be large or run the other way; the % refers to the polarisation;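 also: polarization taken with two DNA probes labelled with fluorescein and Texas red; % of control where 0% means no effect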
Target sequence (P11308 whole entry, looked up, the tested form may be a part): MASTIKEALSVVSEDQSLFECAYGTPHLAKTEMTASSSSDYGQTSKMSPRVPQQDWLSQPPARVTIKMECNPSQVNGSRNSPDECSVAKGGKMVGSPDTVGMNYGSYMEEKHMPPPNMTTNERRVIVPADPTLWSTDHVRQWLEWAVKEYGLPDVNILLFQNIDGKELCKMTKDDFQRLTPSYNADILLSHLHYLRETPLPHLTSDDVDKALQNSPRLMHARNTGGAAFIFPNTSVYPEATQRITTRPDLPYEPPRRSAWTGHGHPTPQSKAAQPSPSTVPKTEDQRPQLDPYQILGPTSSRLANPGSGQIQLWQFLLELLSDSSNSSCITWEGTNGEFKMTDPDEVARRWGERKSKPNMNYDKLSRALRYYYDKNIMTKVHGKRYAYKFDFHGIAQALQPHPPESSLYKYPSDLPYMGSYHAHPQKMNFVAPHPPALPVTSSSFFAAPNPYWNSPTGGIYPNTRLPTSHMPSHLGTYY
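His-tagged ERG Ets domain (1 uM in the protein solution; 300mM KCl, 50mM Tris-HCl, 1mM EDTA, 1mM DTT, pH 7.5) received compound, then a probe mix of 5 nM fluorescein-DNA and 100nM Texas-615-DNA. Fluorescence polarization was read for both dyes.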
aSyn yeast inh: alpha-synuclein toxicity inhibition in yeast; Yeast expressing alpha-synuclein, growth rescue, BacTiter-Glo, 24 h; Potency, µM (doses to about 46.1 µM), for inactives: at the highest dose growth rescue (activation), usual class: activators; 370,000 tested, 0.14% active; also: % of control where 0% means no effect; nearly all actives have a fitted effect of over 65% in size
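Rescue of yeast growth: cells expressing toxic alpha-synuclein, induced in galactose at OD600 0.02, incubated with compound 24 h at 30 C. ATP luminescence quantified growth; inhibitors of toxicity appear as activators.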
TDP-43 yeast inh: TDP-43 toxicity inhibition in yeast; AID 652104; TDP-43 expressing yeast growth rescue, BacTiter-Glo, 24 h; 410,000 tested, 1.8% active; Potency, µM (titrated, usually from 46.1 µM), inactives show at the highest dose growth rescue (activation), usual class: activators; also: % of control where 0% means no effect; nearly all actives have a fitted effect of over 50% in size
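Cell-based yeast growth screen: TDP-43 expression induced in galactose, inoculum OD600=0.02 after raffinose pregrowth to mid-log. Read-out BacTiter-Glo luminescence at 24 hr, 30 deg C; inhibition of toxicity seen as signal increase.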
FUS yeast rescue: FUS proteinopathy suppression in yeast; S. cerevisiae FUS-expressing, growth rescue, OD600, 24 h; Potency, µM (series often up to 76.6 µM), hits mostly activators; 390,000 tested, 0.24% active; AID 1347120;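 also: plate controls were DMSO vehicle for no effect and reference control for full effect; nearly all actives have a fitted effect of over 55% in size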
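S. cerevisiae expressing FUS from galactose induction served as the toxicity model. Growth after 24hr at 30C, read as absorbance at 600 nm, indicates suppression of toxicity; compounds dosed at several concentrations.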
* = called active by the depositor; i = inactive; ? = inconclusive; . = no result shown; [ ] = dose if it differs, or a comment. Unless noted, calls follow the shape of the dose curve; as a rule, active = well fitted curve in the direction sought with a large enough effect; inconclusive = small, poorly fitted or top-dose-only effect, or another doubt; inactive = no such curve, though single readings can be large; an effect the other way counts as inactive or inconclusive. Potency is read from the fitted curve at half-maximal effect.

SMILES | Mito fusion act | Abeta rescue | ERG Ets-DNA blk | aSyn yeast inh | TDP-43 yeast inh | FUS yeast rescue
Cc1cc(NC(=O)Nc2cccc(Cl)c2)n(-c2ccccc2)n1 | 4% | i | -3% | 4% | -2% | i
CCn1cc(C(c2ccccc2)C(C(C)=O)[N+](=O)[O-])c2ccccc21 (configuration not stated) | 5% | i | 1% | 8% | -1% | i
O=C1C(=O)c2c(C(=O)c3ccccc3)coc2-c2ccccc21 | -6% | i | . | -61% | -41% | .
COc1cccc(CN2C(=O)c3ccccc3C2C(=O)NCCc2ccccc2)c1 (configuration not stated) | . | i | -3% | . | 23% | i
O=C(Cn1ncn2c(cc3sccc32)c1=O)NCCc1ccccc1 | . | i | -2% | . | 17% | i
COc1ccc(-c2nc(C)c(CCNC(=O)c3ccccc3Br)s2)cc1OC | . | i | 0% | . | 11µM* | i
CCN(CC)c1ccc2cc(-c3nc(-c4cccs4)no3)c(=O)oc2c1 | . | i | 6% | . | 21% | i
O=C(O)CCc1nc(-c2ccc(Cl)cc2)no1 | 4% | i | 6% | 12% | 14µM* | .
Brc1ccc(C2=Nn3c(nnc3-c3n[nH]c4c3CCC4)SC2)cc1 | 16µM* | i | -2% | 0% | 6% | i
Cc1ccc(-c2nc(CS(=O)(=O)CC(=O)NC(C)CCc3ccccc3)c(C)o2)cc1 (configuration not stated) | . | i | -14% | . | ? | i
CC1CCN(c2nn3c(=O)c(C(=O)NCCc4ccccc4)cnc3s2)CC1 | . | i | -1% | . | 13µM* | i
CCC(C)c1ccc(C(C)NC(=S)NCc2ccc(F)cc2)cc1 (configuration not stated) | -10% | 3.5µM* | 4% | -11% | 2% | i
O=C(NCCc1ccccc1)c1ccc(-c2ccc(F)cc2)o1 | -2% | i | 4% | 0% | 20µM* | i
COc1ccc(Cn2nc3n(c2=O)-c2ccccc2OC3)cc1 | . | i | -10% | . | 14µM* | i
O=C(/C=C/c1ccc2c(c1)OCO2)c1ccc(O)cc1O | . | i | 14% | -28% | 8.9µM* | i
Cc1ccccc1NC(=O)COc1ccccc1C | 3% | i | -6% | -8% | 0% | i
COc1cc(C(=O)NC(=S)Nc2ccccc2N2CCOCC2)cc(OC)c1OC | 2% | i | -3% | -13% | -24% | i
COC(=O)[C@]12C[C@H](CC(=O)N3CCC(c4ccccc4)CC3)C(=O)N(CCC3=CCCCC3)C1=C[C@H](C(C)C)O[C@@H]2C1CC1 | . | . | . | . | . | i
O=C(/C=C/c1ccccc1Cl)c1ccc[nH]1 | 14µM* | i | 3% | 3% | 14% | .
Cc1oc(-c2ccccc2Cl)nc1CSCC(=O)N1CCCC1 | -4% | i | 4% | -1% | 13µM* | i
O=C(NCc1ccco1)c1ccc2c(c1)OCCO2 | 0% | i | -2% | -6% | 0% | i
COc1cc2ccccc2cc1C(=O)N1CCN(c2ccccc2O)CC1 | 8% | i | 12% | 1% | 13µM* | ?
O=C(N/N=C\c1ccc([N+](=O)[O-])o1)C1COc2ccccc2O1 (configuration not stated) | 7% | i | 2% | 6% | ? | i
COCCCNC(=O)c1c(NC(=O)Cc2coc3cc(C)cc(C)c23)sc2c1CCCC2 | . | i | -10% | . | 11% | i
CCCOc1cccc(C(=O)Nc2cccc(-c3nc4ncccc4o3)c2C)c1 | . | i | 7% | 3% | 10% | i
SMILES | Mito fusion act | Abeta rescue | ERG Ets-DNA blk | aSyn yeast inh | TDP-43 yeast inh | FUS yeast rescue
COc1ccc(Cl)cc1S(=O)(=O)Nc1noc2ccccc12 | 15% | i | 4% | -13% | 10µM* | i
COc1ccc(C2=CC(=O)C[C@H](c3ccc(F)cc3)C2)cc1OC | ? | i | -5% | 0% | 22µM* | i
Cc1cc(C(=O)OCn2nnc3ccccc3c2=O)c(C)o1 | 6% | ? | 12% | 21% | 14µM* | i
CC(=O)NC(c1ccccc1)c1nc(-c2ccc3ccccc3c2)cs1 (configuration not stated) | . | i | . | -3% | 5% | i
O=C(CSc1nnc(-c2cccs2)o1)c1ccc(F)cc1 | . | . | . | . | . | i
Cc1cccc(C)c1NC(=S)NCCSc1ccc(Cl)cc1 | 5% | i | 7% | 6% | 22µM* | i
CCc1ccc(NC(=S)N(Cc2ccccc2)Cc2ccccn2)cc1 | 3% | 13µM* | 0% | -9% | ? | i
Cc1ccc(NC(=O)CC2COc3ccccc3O2)cc1 (configuration not stated) | 4% | i | -2% | 3% | 0% | i
Oc1ccccc1/C=N/n1c(COc2ccccc2)n[nH]c1=S | -7% | i | 28µM* | -3% | ? | i
NC(=O)C1CCN(C2CC(=O)N(c3cccc(F)c3)C2=O)CC1 (configuration not stated) | -16% | i | 6% | -72% | ? | i
CCc1ccc(-n2c(C)nnc2SCc2nc(-c3ccc(OC)cc3)no2)cc1 | . | i | 0% | . | ? | i
Cc1c(C(N)=O)c(-c2ccccc2)nn1-c1ccccc1 | 5% | i | 4% | 1% | 24% | .
CCOc1ccc(-c2nnc(SCC(=O)NCc3ccc(C)cc3)nc2-c2ccc(OCC)cc2)cc1 | . | i | 10% | . | 10% | i
CCN(CC)c1nc(NN)nc(Nc2ccc(C)c(Cl)c2)n1 | . | ? | -5% | -9% | 13µM* | i
COc1ccc(NC(=O)c2ccco2)cc1NC(=O)c1ccc(OC(C)C)cc1 | . | i | -3% | . | 14µM* | ?
CSc1ccccc1NC(=O)c1ccc(N2CCCC2=O)cc1 | 2% | i | 1% | -2%[1.84 µM] | 0% | i
COC(=O)CC1(c2ccccc2)C(=O)c2ccccc2C1=O | 1% | i | -4% | 6% | -13% | i
COc1cccc(N2CCN(C(=O)c3ccc(-c4ccccc4)cc3)CC2)c1 | 2% | i | 0% | 11% | 13µM* | ?

From PubChem BioAssay
